In PubChem BioAssay:

Key:
[1] = test system: Human papillomavirus type 1a protein E7 (residues 44-93); test: small molecules binding HPV E7 44-93 – biochemical, small-molecule microarray, residues 44-93, 635 nm fluorescence, primary screen (AID 1108); conditions: fluorescence 635 nm, higher = more signal;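 also: E7 fragment applied at 1 µg/mL in TBST for 1 h at 4 C; score combines spot fluorescence with its signal to noise ratio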
[2] = hepatitis C replication reporter changes, two-sided – Huh7 cells, luciferase reporter, HCV replication inhibitor project, primary screen (AID 1109); conditions: Huh7 HCV replicon luciferase reporter, 48 h; higher = more signal;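 also: huh7 hepatoma cells harbouring a luciferase neomycin HCV replicon reporter; luciferase luminescence as measure of HCV replicon replication; test concentration not given here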
[3] = target: Left-right determination factor 2 (Homo sapiens) (UniProt O00292); test: small molecules binding LEFTY2 protein – biochemical, small-molecule microarray, 635 nm fluorescence scan, primary screen (AID 1110); conditions: higher = more signal
Chain of Left-right determination factor 2 (Homo sapiens) (O00292 whole entry, looked up): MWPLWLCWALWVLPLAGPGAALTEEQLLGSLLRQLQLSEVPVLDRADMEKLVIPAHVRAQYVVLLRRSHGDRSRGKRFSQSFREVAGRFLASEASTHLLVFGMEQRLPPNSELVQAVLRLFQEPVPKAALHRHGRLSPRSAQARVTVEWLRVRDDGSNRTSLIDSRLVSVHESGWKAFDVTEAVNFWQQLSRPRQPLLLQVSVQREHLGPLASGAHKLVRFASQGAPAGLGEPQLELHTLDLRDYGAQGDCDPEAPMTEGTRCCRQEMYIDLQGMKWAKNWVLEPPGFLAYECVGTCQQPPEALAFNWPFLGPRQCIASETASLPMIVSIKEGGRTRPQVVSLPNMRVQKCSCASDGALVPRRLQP

[4] = target: Calmodulin-1 (Homo sapiens) (UniProt P0DP23); test: small molecules binding calmodulin-1 with EGTA – biochemical, small-molecule microarray, Cy5-labelled CALM1, profiling panel (AID 1111); conditions: Cy5-CALM1 binding fluorescence, higher = more signal;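 also: labelled calmodulin applied in Tris saline Tween buffer holding calcium plus EGTA and DTT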
[5] = target: Calmodulin-1 (Homo sapiens) (UniProt P0DP23); test: small molecules binding Ca-loaded calmodulin-1 – biochemical, small-molecule microarray, Cy5-labelled CALM1, plus calcium, artefact control for SMM control-protein annotation, profiling panel (AID 1112); conditions: Cy5-CALM1 binding fluorescence, higher = more signal;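 also: score merges spot fluorescence with signal to noise from triplicate slides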
[6] = probe aWnt5a binding to arrayed compounds – biochemical, biotinylated probe, 635/667 nm fluorescence, primary screen (AID 1113); conditions: small-molecule microarray, higher = more signal;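 also: score merges 667 nm fluorescence intensity with signal-to-noise per printed feature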
[7] = probe aShh binding to arrayed compounds – biochemical, biotinylated probe, 635/667 nm fluorescence, primary screen (AID 1114); conditions: small-molecule microarray, higher = more signal;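 also: probe is biotin-labelled aShh protein from a stem cell growth factor screen; measures binding of labelled protein to compounds printed on the slide; score merges feature fluorescence at 667 nm with signal-to-noise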
[8] = probe aNog binding to arrayed compounds – biochemical, biotinylated probe, 635/667 nm fluorescence, primary screen (AID 1115); conditions: small-molecule microarray, higher = more signal;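 also: probe is biotinylated aNog protein used at 0.15 µg/mL for 1 h at 4 C; z-score combines 667 nm fluorescence of each spot with its signal to noise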
[9] = target: Torsin-1A-interacting protein 1 (Homo sapiens) (UniProt Q5JTV8); test: compound microarray binding of lysate hLAP1 – cell lysate, small-molecule microarray, COS7 lysate, 635/667 nm fluorescence, primary screen (AID 1116); conditions: 635 nm fluorescence, higher = more signal
Chain of Torsin-1A-interacting protein 1 (Homo sapiens) (Q5JTV8 whole entry, looked up): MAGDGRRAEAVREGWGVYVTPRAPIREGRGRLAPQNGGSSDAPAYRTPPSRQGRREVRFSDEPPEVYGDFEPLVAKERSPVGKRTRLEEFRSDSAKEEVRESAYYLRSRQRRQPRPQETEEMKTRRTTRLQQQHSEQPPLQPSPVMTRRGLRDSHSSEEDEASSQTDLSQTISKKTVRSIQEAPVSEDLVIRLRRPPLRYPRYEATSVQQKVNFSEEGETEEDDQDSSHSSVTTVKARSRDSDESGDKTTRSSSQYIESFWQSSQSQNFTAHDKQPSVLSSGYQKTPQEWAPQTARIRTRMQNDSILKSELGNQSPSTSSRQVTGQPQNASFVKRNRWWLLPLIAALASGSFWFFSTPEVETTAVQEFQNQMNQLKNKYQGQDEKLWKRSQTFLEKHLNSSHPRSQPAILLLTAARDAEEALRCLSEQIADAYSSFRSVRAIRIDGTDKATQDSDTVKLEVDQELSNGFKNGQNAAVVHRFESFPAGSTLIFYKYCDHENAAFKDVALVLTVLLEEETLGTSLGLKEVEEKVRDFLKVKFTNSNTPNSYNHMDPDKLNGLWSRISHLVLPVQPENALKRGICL

[10] = target: Alpha-bungarotoxin (Bungarus multicinctus) (UniProt P60615); test: compounds binding labelled alpha-BTX control protein – biochemical, small-molecule microarray, Alexa647 label, 635/667 nm fluorescence, artefact control for SMM control protein annotation, profiling panel (AID 1117); conditions: alpha-BTX-A647 binding fluorescence, higher = more signal
Chain of Alpha-bungarotoxin (Bungarus multicinctus) (P60615 whole entry, looked up): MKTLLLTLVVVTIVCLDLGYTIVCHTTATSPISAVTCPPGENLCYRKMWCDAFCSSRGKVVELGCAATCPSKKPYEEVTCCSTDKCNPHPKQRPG

Compound: COC(=O)c1c(CC[C@@H](CO)NC(=O)N2CCC[C@H]2Cn2cc(C3(O)CCCCC3)nn2)oc(C(C)=O)c1C(=O)OC
- composite z-score [1]: 1.33
- z-score [2]: -0.172
- composite z-score [3]: 0.562
- composite z-score [4]: 0.624
- composite z-score [5]: -0.712
- composite z-score [6]: -0.275
- composite z-score [7]: -0.0709
- composite z-score [8]: 0.189
- composite z-score [9]: 0.416
- composite z-score [10]: 0.966

Compound: CCCCCN1CC=CC23O[C@@H]4/C=C\CCCOC(=O)C4[C@H]2C(=O)N(C(C)CO)[C@@H]3C1=O (stereo not given in full)
- composite z-score [1]: -0.141
- z-score [2]: -0.646
- composite z-score [3]: -1.67
- composite z-score [4]: -0.452
- composite z-score [5]: -0.254
- composite z-score [6]: -0.203
- composite z-score [7]: -0.181
- composite z-score [8]: -0.0057
- composite z-score [9]: -0.111
- composite z-score [10]: 2.97

Compound: [N-]=[N+]=Nc1ccccc1C[C@@]1(C(=O)NCCN2CCOCC2)N=C(c2ccc(OCCCO)cc2)O[C@@H]1c1ccccc1N=[N+]=[N-]
- composite z-score [1]: -0.241
- z-score [2]: -2.99
- composite z-score [3]: 0.0057
- composite z-score [4]: 1.94
- composite z-score [5]: 0.455
- composite z-score [6]: 0.0543
- composite z-score [7]: 0.411
- composite z-score [8]: -0.406
- composite z-score [9]: 1.08
- composite z-score [10]: 1.74

Compound: COC(=O)[C@@]1(Cc2ccc(OC)cc2)[C@H]2c3cc(C(=O)N4CCCC4)n(CCc4c[nH]c5ccc(O)cc45)c3C[C@H]2CN1C(=O)c1ccccc1
- composite z-score [1]: 1.39
- z-score [2]: -1.51
- composite z-score [3]: 0.148
- composite z-score [4]: 0.797
- composite z-score [5]: 0.202
- composite z-score [6]: 0.14
- composite z-score [7]: 0.315
- composite z-score [8]: 0.863
- composite z-score [9]: 1.4
- composite z-score [10]: 0.485

Compound: CC(C)[Si](C#C[Si](C(C)C)(C(C)C)C(C)C)(O[C@H](c1ccccc1)c1cn(Cc2ccccc2)nn1)C(C)C
- composite z-score [1]: 1.06
- z-score [2]: -0.0298
- composite z-score [3]: 0.637
- composite z-score [4]: 0.192
- composite z-score [5]: -0.774
- composite z-score [6]: -0.0794
- composite z-score [7]: -0.0769
- composite z-score [8]: 0.256
- composite z-score [9]: 0.352
- composite z-score [10]: 0.717

Compound: CCCC=C(CCC)[C@@H](NS(=O)(=O)c1ccc(C(F)(F)F)cc1)c1ccccc1
- composite z-score [1]: 0.608
- z-score [2]: -0.0015
- composite z-score [3]: -0.318
- composite z-score [4]: 0.641
- composite z-score [5]: 0.951
- composite z-score [6]: 0.0853
- composite z-score [7]: -0.106
- composite z-score [8]: 0.711
- composite z-score [9]: -0.127
- composite z-score [10]: 0.261

Compound: CCOC(=O)C[C@H]1[C@H](OC(=O)Cc2ccc3c(c2)OCO3)[C@@H](NC(=O)C2CCCCC2)c2cc(OCCCO)ccc2N1C(=O)c1ccccc1
- composite z-score [1]: 0.232
- z-score [2]: -0.509
- composite z-score [3]: -0.684
- composite z-score [4]: 0.379
- composite z-score [5]: 0.389
- composite z-score [6]: -0.1
- composite z-score [7]: -0.147
- composite z-score [8]: -0.272
- composite z-score [9]: 0.653
- composite z-score [10]: 0.262

Compound: C=CCNC(=O)[C@H]1[C@@H]2C(=O)O[C@@H](c3ccccc3)[C@@H](c3ccccc3)N2[C@@H](c2ccccc2OCCO)[C@]12C(=O)N(C(=O)OCCOC)c1ccc(C#CC3(O)CCCCCC3)cc12
- composite z-score [1]: 1.25
- z-score [2]: -2.88
- composite z-score [3]: 0.371
- composite z-score [4]: 1.09
- composite z-score [5]: 0.647
- composite z-score [6]: -0.0239
- composite z-score [7]: 0.176
- composite z-score [8]: -0.168
- composite z-score [9]: 1.22
- composite z-score [10]: 0.996

Compound: Cc1ccc(S[C@]2(C(=O)NCC(F)(F)F)CC(=O)N(Cc3cc(C(F)(F)F)cc(C(F)(F)F)c3)[C@@H]2c2ccc(CO)cc2)cc1
- composite z-score [1]: -0.109
- z-score [2]: -0.099
- composite z-score [3]: -0.968
- composite z-score [4]: -0.392
- composite z-score [5]: 0.159
- composite z-score [6]: -0.25
- composite z-score [7]: -0.356
- composite z-score [8]: 0.162
- composite z-score [9]: -0.851
- composite z-score [10]: -0.633

Compound: N[C@@H](Cc1ccccc1)C(=O)NCc1cn(Cc2ccccc2)nn1
- composite z-score [1]: -0.132
- z-score [2]: 0.0943
- composite z-score [3]: 0.167
- composite z-score [4]: -0.761
- composite z-score [5]: -0.232
- composite z-score [6]: -0.119
- composite z-score [7]: -0.0904
- composite z-score [8]: -0.245
- composite z-score [9]: 0.775
- composite z-score [10]: 1.11

Compound: C=CCOC(=O)[C@@H]1[C@H]2C(=O)O[C@H](c3ccccc3)[C@H](c3ccccc3)N2[C@H](c2ccc(OCCOC(=O)[C@@H]3C[C@@H]4C(=O)N[C@@H](CCCC[N+](C)(C)C)C(=O)N4[C@@H]3c3ccc(O)cc3)cc2)[C@@]12C(=O)Nc1ccc(I)cc12
- composite z-score [1]: 1.41
- z-score [2]: -0.282
- composite z-score [3]: 0.459
- composite z-score [4]: -0.14
- composite z-score [5]: -0.521
- composite z-score [6]: -0.112
- composite z-score [7]: 0.614
- composite z-score [8]: 0.559
- composite z-score [9]: 1.36
- composite z-score [10]: 0.923

Compound: COCCOC(=O)N1C(=O)[C@@]2(c3cc(C#CCNC(N)=O)ccc31)[C@H](C(N)=O)[C@H]1C(=O)O[C@H](c3ccccc3)[C@H](c3ccccc3)N1[C@@H]2c1ccccc1OCCO
- composite z-score [1]: 0.989
- z-score [2]: -0.814
- composite z-score [3]: 0.467
- composite z-score [4]: 0.318
- composite z-score [5]: -0.304
- composite z-score [6]: -0.129
- composite z-score [7]: -0.0977
- composite z-score [8]: -0.288
- composite z-score [9]: 1.26
- composite z-score [10]: 1.06

Compound: O=C1C[C@]2(c3ccc([N+](=O)[O-])cc3)C(=O)N(C3CC3)c3cc(CO)ccc3[C@H]2N1CC12CC3CC(CC(C3)C1)C2
- composite z-score [1]: 0.471
- z-score [2]: -0.479
- composite z-score [3]: -1.6
- composite z-score [4]: -0.448
- composite z-score [5]: -0.87
- composite z-score [6]: -0.148
- composite z-score [7]: -0.124
- composite z-score [8]: 0.632
- composite z-score [9]: -0.604
- composite z-score [10]: -0.444

Compound: COc1cc2c(cc1O)C(c1ccc(CN3CCCC3)cc1)N(Cc1cc3c(cc1Br)OCO3)CC2 (stereo not given)
- composite z-score [1]: -1.28
- z-score [2]: -2.92
- composite z-score [3]: -0.248
- composite z-score [4]: 1.47
- composite z-score [5]: 0.91
- composite z-score [6]: -0.109
- composite z-score [7]: -0.2
- composite z-score [8]: 0.114
- composite z-score [9]: 0.16
- composite z-score [10]: 0.132

Compound: O=C1O[C@H](c2ccccc2)[C@H](c2ccccc2)N2[C@H]1[C@@H](C(=O)O)[C@]1(C(=O)Nc3ccc(C#CCCO)cc31)[C@H]2c1ccccc1OCCO
- composite z-score [1]: 1.24
- z-score [2]: -0.488
- composite z-score [3]: -0.587
- composite z-score [4]: 0.4
- composite z-score [5]: 0.0772
- composite z-score [6]: -0.139
- composite z-score [7]: 0.0141
- composite z-score [8]: -0.539
- composite z-score [9]: 0.182
- composite z-score [10]: 0.649
